Laboratory results from the supplement of paper PMC4466140.

B1: unnamed (peptide)
chain: QQNRPLPQLPNRNNR
B2: unnamed (peptide)
chain: VRTRRRPPPPPIPST

molecular target: AgAbp1; assay: SPOT peptide array binding signal intensity (averaged, normalized) (arbitrary units (background-subtracted, floor 0; scale differs between SH3 domains)); higher = stronger binding of the SH3 domain to the peptide
Protocol: (§1)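 GST-tagged SH3 domains from S. cerevisiae (Sc), A. gossypii (Ag), C. albicans (Ca) and S. pombe (Sp) were incubated at 10 ug/ml overnight at 4 C on cellulose SPOT membranes carrying 292 synthetic 15-mer peptides mined from the S. cerevisiae proteome (cysteines replaced by serines). Binding was detected with anti-GST antibody, HRP secondary and chemiluminescence, quantified with Genespotter, and reported as normalized spot intensities averaged over biological replicates.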

Binder	SPOT peptide array binding signal intensity
B1	30
B2	28.5

molecular target: AgBbc1; assay: as above
Protocol: as §1

Binder	SPOT peptide array binding signal intensity
B1	585
B2	892

molecular target: AgBem1-D1; assay: as above
Protocol: as §1

Binder	SPOT peptide array binding signal intensity
B1	98.5
B2	472

molecular target: AgBzz1-D1; assay: as above
Protocol: as §1

Binder	SPOT peptide array binding signal intensity
B1	73
B2	3600

molecular target: AgBzz1-D2; assay: as above
Protocol: as §1

Binder	SPOT peptide array binding signal intensity
B1	80
B2	940

molecular target: AgCyk3; assay: as above
Protocol: as §1

Binder	SPOT peptide array binding signal intensity
B1	102
B2	2

molecular target: AgFus1; assay: as above
Protocol: as §1

Binder	SPOT peptide array binding signal intensity
B1	17
B2	30

molecular target: AgHof1; assay: as above
Protocol: as §1

Binder	SPOT peptide array binding signal intensity
B1	938
B2	258

molecular target: AgHse1; assay: as above
Protocol: as §1

Binder	SPOT peptide array binding signal intensity
B1	29
B2	29

molecular target: AgLsb1; assay: as above
Protocol: as §1

Binder	SPOT peptide array binding signal intensity
B1	148
B2	91.8

molecular target: AgLsb4; assay: as above
Protocol: as §1

Binder	SPOT peptide array binding signal intensity
B1	1970
B2	44.5

molecular target: AgMyo5; assay: as above
Protocol: as §1

Binder	SPOT peptide array binding signal intensity
B1	≤ 0
B2	274

molecular target: AgNbp2; assay: as above
Protocol: as §1

Binder	SPOT peptide array binding signal intensity
B1	0.5
B2	840

molecular target: AgRvs167; assay: as above
Protocol: as §1

Binder	SPOT peptide array binding signal intensity
B1	797
B2	5.5

molecular target: AgSho1; assay: as above
Protocol: as §1

Binder	SPOT peptide array binding signal intensity
B1	2750
B2	≤ 0

molecular target: AgSla1-D1-D2; assay: as above
Protocol: as §1

Binder	SPOT peptide array binding signal intensity
B1	1
B2	20

molecular target: AgSla1-D3; assay: as above
Protocol: as §1

Binder	SPOT peptide array binding signal intensity
B1	≤ 0
B2	346

molecular target: CaAbp1-D1; assay: as above
Protocol: as §1

Binder	SPOT peptide array binding signal intensity
B1	32
B2	61

molecular target: CaAbp1-D2; assay: as above
Protocol: as §1

Binder	SPOT peptide array binding signal intensity
B1	6
B2	55

molecular target: CaBbc1; assay: as above
Protocol: as §1

Binder	SPOT peptide array binding signal intensity
B1	1000
B2	1060

molecular target: CaBem1-D1; assay: as above
Protocol: as §1

Binder	SPOT peptide array binding signal intensity
B1	26.5
B2	165

molecular target: CaBzz1-D1; assay: as above
Protocol: as §1

Binder	SPOT peptide array binding signal intensity
B1	132
B2	6060

molecular target: CaBzz1-D2; assay: as above
Protocol: as §1

Binder	SPOT peptide array binding signal intensity
B1	90.5
B2	3990

molecular target: CaCyk3; assay: as above
Protocol: as §1

Binder	SPOT peptide array binding signal intensity
B1	35
B2	108

molecular target: CaFus1; assay: as above
Protocol: as §1

Binder	SPOT peptide array binding signal intensity
B1	74
B2	7.5

molecular target: CaHof1; assay: as above
Protocol: as §1

Binder	SPOT peptide array binding signal intensity
B1	17
B2	≤ 0

molecular target: CaHse1; assay: as above
Protocol: as §1

Binder	SPOT peptide array binding signal intensity
B1	49.2
B2	13.8

molecular target: CaLsb1; assay: as above
Protocol: as §1

Binder	SPOT peptide array binding signal intensity
B1	1.5
B2	≤ 0

molecular target: CaLsb4; assay: as above
Protocol: as §1

Binder	SPOT peptide array binding signal intensity
B1	4700
B2	176

molecular target: CaMyo5; assay: as above
Protocol: as §1

Binder	SPOT peptide array binding signal intensity
B1	4
B2	13

molecular target: CaNbp2; assay: as above
Protocol: as §1

Binder	SPOT peptide array binding signal intensity
B1	100

molecular target: CaRvs167; assay: as above
Protocol: as §1

Binder	SPOT peptide array binding signal intensity
B1	1040

molecular target: CaRvs167-3; assay: as above
Protocol: as §1

Binder	SPOT peptide array binding signal intensity
B1	1.75

molecular target: CaSho1; assay: as above
Protocol: as §1

Binder	SPOT peptide array binding signal intensity
B1	658

molecular target: CaSla1-D1-D2; assay: as above
Protocol: as §1

Binder	SPOT peptide array binding signal intensity
B1	738

molecular target: CaSla1-D3; assay: as above
Protocol: as §1

Binder	SPOT peptide array binding signal intensity
B1	3.25

molecular target: ScAbp1; assay: as above
Protocol: as §1

Binder	SPOT peptide array binding signal intensity
B1	62

molecular target: ScBbc1; assay: as above
Protocol: as §1

Binder	SPOT peptide array binding signal intensity
B1	65

molecular target: ScBem1-D1; assay: as above
Protocol: as §1

Binder	SPOT peptide array binding signal intensity
B1	9

molecular target: ScBzz1-D1; assay: as above
Protocol: as §1

Binder	SPOT peptide array binding signal intensity
B1	25

molecular target: ScBzz1-D2; assay: as above
Protocol: as §1

Binder	SPOT peptide array binding signal intensity
B1	21

molecular target: ScCyk3; assay: as above
Protocol: as §1

Binder	SPOT peptide array binding signal intensity
B1	4

molecular target: ScFus1; assay: as above
Protocol: as §1

Binder	SPOT peptide array binding signal intensity
B1	22

molecular target: ScHof1; assay: as above
Protocol: as §1

Binder	SPOT peptide array binding signal intensity
B1	70.2

molecular target: ScHse1; assay: as above
Protocol: as §1

Binder	SPOT peptide array binding signal intensity
B1	≤ 0

molecular target: ScLsb1; assay: as above
Protocol: as §1

Binder	SPOT peptide array binding signal intensity
B1	95

molecular target: ScLsb2; assay: as above
Protocol: as §1

Binder	SPOT peptide array binding signal intensity
B1	36.5

molecular target: ScLsb3; assay: as above
Protocol: as §1

Binder	SPOT peptide array binding signal intensity
B1	6550

molecular target: ScLsb4; assay: as above
Protocol: as §1

Binder	SPOT peptide array binding signal intensity
B1	1180

molecular target: ScMyo3; assay: as above
Protocol: as §1

Binder	SPOT peptide array binding signal intensity
B1	≤ 0

molecular target: ScMyo5; assay: as above
Protocol: as §1

Binder	SPOT peptide array binding signal intensity
B1	≤ 0

molecular target: ScNbp2; assay: as above
Protocol: as §1

Binder	SPOT peptide array binding signal intensity
B1	23

molecular target: ScPex13; assay: as above
Protocol: as §1

Binder	SPOT peptide array binding signal intensity
B1	1010

molecular target: ScRvs167; assay: as above
Protocol: as §1

Binder	SPOT peptide array binding signal intensity
B1	1370

molecular target: ScSho1; assay: as above
Protocol: as §1

Binder	SPOT peptide array binding signal intensity
B1	6410

molecular target: ScSla1-D1-D2; assay: as above
Protocol: as §1

Binder	SPOT peptide array binding signal intensity
B1	383

molecular target: ScSla1-D3; assay: as above
Protocol: as §1

Binder	SPOT peptide array binding signal intensity
B1	2

molecular target: SpAbp1-D1; assay: as above
Protocol: as §1

Binder	SPOT peptide array binding signal intensity
B1	17

molecular target: SpBbc1; assay: as above
Protocol: as §1

Binder	SPOT peptide array binding signal intensity
B1	28

molecular target: SpBzz1-D1; assay: as above
Protocol: as §1

Binder	SPOT peptide array binding signal intensity
B1	450

molecular target: SpBzz1-D2; assay: as above
Protocol: as §1

Binder	SPOT peptide array binding signal intensity
B1	1.5

molecular target: SpCyk3; assay: as above
Protocol: as §1

Binder	SPOT peptide array binding signal intensity
B1	123

molecular target: SpHof1; assay: as above
Protocol: as §1

Binder	SPOT peptide array binding signal intensity
B1	1520

molecular target: SpHof1-2; assay: as above
Protocol: as §1

Binder	SPOT peptide array binding signal intensity
B1	1990

molecular target: SpHof1-3; assay: as above
Protocol: as §1

Binder	SPOT peptide array binding signal intensity
B1	1170

molecular target: SpHse1; assay: as above
Protocol: as §1

Binder	SPOT peptide array binding signal intensity
B1	14

molecular target: SpLsb1; assay: as above
Protocol: as §1

Binder	SPOT peptide array binding signal intensity
B1	82.8

molecular target: SpLsb4; assay: as above
Protocol: as §1

Binder	SPOT peptide array binding signal intensity
B1	6900

molecular target: SpMyo1; assay: as above
Protocol: as §1

Binder	SPOT peptide array binding signal intensity
B1	45.8

molecular target: SpNbp2; assay: as above
Protocol: as §1

Binder	SPOT peptide array binding signal intensity
B1	20

molecular target: SpPex13; assay: as above
Protocol: as §1

Binder	SPOT peptide array binding signal intensity
B1	3.5

molecular target: SpRvs167; assay: as above
Protocol: as §1

Binder	SPOT peptide array binding signal intensity
B1	2080

molecular target: SpSla1-D1-D2; assay: as above
Protocol: as §1

Binder	SPOT peptide array binding signal intensity
B1	333

molecular target: SpSla1-D3; assay: as above
Protocol: as §1

Binder	SPOT peptide array binding signal intensity
B1	7
